# According to PubChem BioAssay (NCATS):
# Values joined by “and” are separate entries in the source; they are usually repeats but may differ in a detail not shown here. Identical values can stand only once. Records with an inconclusive call do not appear. Entries that show only a call come without a potency. Unmarked numbers belong to inactive results. Active and inactive are the calls of the source. Calls follow the shape of the dose curve; as a rule, active = well fitted curve in the direction sought with a large enough effect; inconclusive = small, poorly fitted or top-dose-only effect, or another doubt; inactive = no such curve, though single readings can be large; an effect the other way counts as inactive or inconclusive.
# Experiments:
# [1] = molecular target: Cellular tumor antigen p53 (Homo sapiens) (UniProt P04637); test: Primary qHTS for small molecule compounds that upregulate eGFP-tagged delta133p53alpha (in N-terminal) cells. (AID 2060322); details: NCI-H358 eGFP-delta133p53alpha fluorescence, 24 h; activation: hits give high values; also: nearly all actives have a fitted effect of over 75% in size; also: potency is read from the fitted curve at half-maximal effect
# Outline: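 NCI-H358 cells pre-induced 24 h with 10 ng/ml doxycycline to express N-terminal eGFP-delta133p53alpha, then dosed 24 h at 37C without doxycycline; fixed, Hoechst-stained, GFP intensity by laser scanning cytometry, normalized to DMSO (0%) and 57.5 uM 5-azacytidine (100%).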
# [2] = molecular target: Aldehyde dehydrogenase, mitochondrial (Homo sapiens) (UniProt P05091); test: qHTS for Inhibitors of the Aldehyde Dehydrogenase Family (ALDH2) Primary screen (AID 2061308); details: ALDH2 enzyme inhibition qHTS, 1536-well; series mostly up to 56 µM; also: nearly all actives have a fitted effect of over 55% in size
# [3] = molecular target: Retinaldehyde dehydrogenase 3 (Homo sapiens) (UniProt P47895); test: qHTS for Inhibitors of the Aldehyde Dehydrogenase Family (ALDH1A3) Primary screen (AID 2061315); details: ALDH inhibition qHTS; series mostly up to 56 µM
# Sequence of Cellular tumor antigen p53 (Homo sapiens) (P04637 whole entry, looked up): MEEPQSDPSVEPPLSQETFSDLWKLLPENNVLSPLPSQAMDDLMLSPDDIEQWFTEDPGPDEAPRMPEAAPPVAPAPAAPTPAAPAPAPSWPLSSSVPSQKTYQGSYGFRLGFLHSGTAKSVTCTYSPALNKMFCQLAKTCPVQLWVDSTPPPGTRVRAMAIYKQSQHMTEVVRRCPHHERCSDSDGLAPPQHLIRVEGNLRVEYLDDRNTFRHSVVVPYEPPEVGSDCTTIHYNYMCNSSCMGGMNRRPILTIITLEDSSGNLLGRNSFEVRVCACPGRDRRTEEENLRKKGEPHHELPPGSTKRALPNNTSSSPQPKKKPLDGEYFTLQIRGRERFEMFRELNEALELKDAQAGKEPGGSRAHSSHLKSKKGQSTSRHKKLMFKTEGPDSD
SMILES,activation [1],Potency [2],Potency [3],Potency [1],"activity change, negative = inhibition [2]","activity change, negative = inhibition [3]"
Cc1ccc(C)c(NC(=O)CNS(=O)(=O)c2ccc3[nH]c(=O)oc3c2)c1,17%,inactive,inactive,–,–,–
C[C@@H]1O[C@@H](O[C@H]2[C@@H]3C=CO[C@@H](O[C@@H]4O[C@H](CO)[C@@H](O)[C@H](O)[C@H]4O)[C@@H]3[C@@]3(CO)O[C@@H]23)[C@H](OC(=O)/C=C/c2ccccc2)[C@H](O)[C@H]1O,4.46%,inactive,inactive,–,–,–
CCOc1ccc(-c2ccc(Cn3c(CC(C)(C)C(=O)O)c(SC(C)(C)C)c4cc(OCc5ccc(C)cn5)ccc43)cc2)cn1,-1% and 3%,inactive,inactive,–,–,–
C=C1C(=O)O[C@@H]2C[C@@]3(C)CCC[C@H](C)C3=C[C@H]12,–,inactive,inactive,19 µM (active),–,–
Cc1cccc(N(C)C(=S)Oc2ccc3c(c2)CCC3)c1,-3%,inactive,inactive,–,–,–
COc1ccc(C2(O)c3ccccc3NC(=O)C2OC)cc1 (stereo unspecified),-2.29%,inactive,inactive,–,–,–
CC1=CC(=O)CC(C)(C)[C@@]1(O)CC[C@@H](C)O[C@@H]1O[C@H](CO)[C@@H](O)[C@H](O)[C@H]1O,29.5%,inactive,inactive,–,–,–
CC(C)(O)C1=CCC23COC(C2)C(O)(C(=O)O)CCC13 (stereo unspecified),-6.87%,inactive,inactive,–,–,–
C[C@@H]1CC[C@]2(C(=O)O)CC[C@]3(C)C(=CCC4[C@@]5(C)C[C@@H](O)[C@@H](O)C(C)(C)C5CC[C@]43C)C2[C@]1(C)O (stereo partly specified),-5.36%,inactive,inactive,–,–,–
C=C1CCC2C(C)(C)CC(O)CC2(C)C1CCC(C)CCOC(=O)CCC(=O)O (stereo unspecified),17.6%,inactive,inactive,–,–,–
CCC[C@@H]1C[C@@H](C(=O)N[C@@H]([C@H]2O[C@H](SC)[C@H](O)[C@@H](O)[C@@H]2O)[C@@H](C)O)N(C)C1,7%,inactive,inactive,–,–,–
C[C@@H]1O[C@@H](O[C@H]2[C@H](O)[C@@H](C(=O)O)O[C@@H](O[C@H]3CC[C@@]4(C)C(CC[C@]5(C)C4CC=C4C6CC(C)(C)CC[C@]6(C(=O)O)CC[C@]45C)C3(C)C)[C@@H]2O[C@@H]2OC[C@@H](O)[C@H](O)[C@H]2O)[C@H](O)[C@H](O)[C@H]1O (stereo partly specified),2.68%,inactive,inactive,–,–,–
C[C@@]1(C(=O)O)CCC[C@@]2(C)C3=CC[C@H]4C[C@@]3(CC[C@H]12)CC4(O)CO (stereo partly specified),-2.29%,inactive,inactive,–,–,–
CN1CCN(C(=O)c2cc3cc(Cl)ccc3[nH]2)CC1,-0.893%,inactive,inactive,–,–,–
Cc1cc(CS(=O)(=O)c2ccccc2)cc(OCc2ccc(CN3CCC[C@H]3CO)cc2)c1,-28.2%,inactive,inactive,–,–,–
C=C1CC23CCC4[C@@](C)(CCC[C@@]4(C)C(=O)O)C2CCC1C3 (stereo partly specified),6.25%,inactive,inactive,–,–,–
C[C@@H]1CC[C@@]2(OC1)O[C@H]1C[C@H]3[C@@H]4CC=C5C[C@@H](O)CC[C@]5(C)[C@H]4CC[C@]3(C)[C@H]1[C@@H]2C,-4.46%,inactive,inactive,–,–,–
CC(=O)O[C@H]1C[C@@](O)(C(C)C)[C@@H]2[C@@H](OC(=O)c3ccc(O)cc3)CC(C)=CC[C@@]12C,21.4%,inactive,inactive,–,–,–
COc1c2cc(c(O)c1OC)-c1cc(ccc1O)CCC(O)CCCC2 (stereo unspecified),11.5%,inactive,inactive,–,–,–
CC1(C)CC2C(C1)C1(C)CCC13OC3(CO)C2O (stereo unspecified),-14.3%,inactive,inactive,–,–,–
C[C@H]1[C@H](C)CC[C@]2(C(=O)O)CC[C@]3(C)C(=CCC4[C@@]5(C)C[C@@H](O)[C@H](O)C(C)(C)C5CC[C@]43C)[C@H]12 (stereo partly specified),-9.16%,inactive,inactive,–,–,–

SMILES,activation [1],Potency [2],Potency [3],Potency [1],"activity change, negative = inhibition [2]","activity change, negative = inhibition [3]"
C[C@H](NC(=O)CCc1nc2ccccc2c(=O)[nH]1)c1ccccc1,1%,inactive,inactive,–,–,–
Cc1ccc(OC[C@H](O)[C@H](C)NC(C)C)c2c1CCC2,10.3%,inactive,inactive,–,–,–
C/C=C(\C)C(=O)O[C@@H]1CC2[C@@H](CC=C3C[C@@H](O[C@H]4C[C@H](OC)[C@H](O[C@H]5C[C@H](OC)[C@H](O[C@H]6C[C@H](OC)[C@H](O[C@H]7C[C@@H](OC)[C@H](O[C@@H]8O[C@H](CO)[C@@H](O)[C@H](O)[C@H]8O)[C@@H](C)O7)[C@@H](C)O6)[C@@H](C)O5)[C@@H](C)O4)CC[C@@]32C)[C@@]2(O)CC[C@H](C(C)=O)[C@@]12C (stereo partly specified),-9.92%,–,–,–,15.2% [at 11.2 µM],-14.5% [at 11.2 µM]
CC1=C2C=C(CO)C(CO)CCC2(C)CCC1=O (stereo unspecified),3.82%,inactive,inactive,–,–,–
CCC(C)C(C(=O)O)N1Cc2c(OCC=C(C)C)c(C)c(OC)c(C(=O)O)c2C1=O (stereo unspecified),5.34%,inactive,inactive,–,–,–
CC(C)c1ccc2c(c1)C(=O)CC1C(C)(C(=O)O)CCCC21C (stereo unspecified),3.57%,inactive,inactive,–,–,–
C/C=C(\C)C(=O)O[C@H]1[C@H](O)[C@]2(COC(C)=O)[C@H](O)C[C@]3(C)C(=CCC4[C@@]5(C)CC[C@H](O[C@@H]6O[C@H](C(=O)O)[C@@H](O[C@@H]7O[C@H](CO)[C@@H](O)[C@H](O)[C@H]7O)[C@H](O)[C@H]6O[C@@H]6O[C@H](CO)[C@@H](O)[C@H](O)[C@H]6O)[C@](C)(CO)C5CC[C@]43C)[C@@H]2CC1(C)C (stereo partly specified),-8.4%,inactive,inactive,–,–,–
CC(C)CC1(C(=O)OCc2ccc(O[C@@H]3O[C@H](CO)[C@@H](O)[C@H](O)[C@H]3O)cc2)CC(=O)OC(C(=O)O)CC(=O)OCC2OC(O1)C(OC(=O)/C=C/c1ccc(O)cc1)C(O)C2O (stereo partly specified),3.05%,inactive,inactive,–,–,–
Cc1occc(=O)c1O[C@@H]1O[C@H](CO[C@@H]2OC[C@](O)(CO)[C@H]2O)[C@@H](O)[C@H](O)[C@H]1O,0%,inactive,inactive,–,–,–
COc1ccc(S(=O)(=O)N2CCC[C@H]2C(=O)Nc2cc(C)cc(C)c2)cc1,-17.2%,inactive,inactive,–,–,–
CC(=O)OC[C@@]12[C@H](O)C[C@]3(C)C(=CCC4[C@@]5(C)CC[C@H](O[C@@H]6O[C@H](C(=O)O)[C@@H](O[C@@H]7O[C@H](CO)[C@@H](O)[C@H](O)[C@H]7O)[C@H](O)[C@H]6O[C@@H]6O[C@H](CO)[C@@H](O)[C@H](O)[C@H]6O)[C@](C)(CO)C5CC[C@]43C)[C@@H]1CC(C)(C)[C@@H](OC(C)=O)[C@@H]2O (stereo partly specified),-4.58%,inactive,inactive,–,–,–
C/C=C(/C)C(=O)OC1CC(C)(C)CC2C3=CCC4C5(C)CCC(O[C@@H]6O[C@H](C(=O)O)[C@@H](O)[C@H](O)[C@H]6O[C@@H]6O[C@H](CO)[C@H](O)[C@H](O[C@@H]7OC[C@H](O)[C@H](O)[C@H]7O[C@@H]7O[C@H](CO)[C@@H](O)[C@H](O)[C@H]7O)[C@H]6O)C(C)(C)C5CCC4(C)C3(C)C(O)C(O)C12CO (stereo partly specified),0.893%,–,–,–,-0.94% [at 11.2 µM],-6.72% [at 11.2 µM]
C[C@@H]1O[C@@H](O[C@H]2[C@H](O[C@H]3[C@H](O[C@H]4CC[C@@]5(C=O)C(CC[C@]6(C)C5CC=C5C7CC(C)(C)C[C@@H](O)[C@]7(C)CC[C@]56C)C4(C)C)O[C@H](C(=O)O)[C@@H](O)[C@@H]3O)OC[C@@H](O)[C@@H]2O)[C@H](O)[C@H](O)[C@H]1O (stereo partly specified),-8.93%,inactive,inactive,–,–,–
Cc1c(O)cc2c(c1O)COC1(O)CCCOC21 (stereo unspecified),-17.6%,inactive,inactive,–,–,–
C/C(=C\CCC(C)C1CC(O)C2(C)C3CCC4C(C)(C)C(OC5OCC(O)C(O)C5O)CCC45CC35CC(O)C12C)C(=O)O (stereo unspecified),17.6%,inactive,inactive,–,–,–
CC(=O)OCC1=C[C@@H]2OC(=O)C3=CO[C@@H](O[C@@H]4O[C@H](CO)[C@@H](O)[C@H](O)[C@H]4O)[C@H]1[C@@H]32,-16.8%,inactive,inactive,–,–,–
CC1(C)CCC2(C(=O)OC3OC(COC4OC(CO)C(O)C(O)C4O)C(O)C(O)C3O)CCC3(C)C(=CCC4C5(C)CCC(O)C(C)(C(=O)O)C5CCC43C)C2C1O (stereo unspecified),5.34%,inactive,inactive,–,–,–
CC(C)(C)NS(=O)(=O)c1ccc(-c2ccc3[nH]nc(N)c3c2)cc1,0%,inactive,inactive,–,–,–
COc1cc(C2OCC3(O)C(c4ccc(O[C@@H]5O[C@H](CO)[C@@H](O)[C@H](O)[C@H]5O)c(OC)c4)OCC23O)ccc1O (stereo partly specified),-6.11%,inactive,inactive,–,–,–
COc1cc(/C=C/C(=O)OC[C@H]2O[C@@](CO)(O[C@H]3O[C@H](CO)[C@@H](O)[C@H](O)[C@H]3O)[C@@H](OC(=O)/C=C/c3ccc(O)c(OC)c3)[C@@H]2O)ccc1O,-3.82%,inactive,inactive,–,–,–
C/C=C(\C)C(=O)O[C@@H]1CC2[C@@H](CC=C3C[C@@H](O[C@H]4C[C@H](OC)[C@H](O[C@H]5C[C@H](OC)[C@H](O[C@@H]6O[C@H](C)[C@@H](O[C@H]7C[C@H](OC)[C@H](O[C@@H]8O[C@H](CO)[C@@H](O)[C@H](O)[C@H]8O)[C@@H](C)O7)[C@H](OC)[C@H]6O)[C@@H](C)O5)[C@@H](C)O4)CC[C@@]32C)[C@@]2(O)CC[C@H](C(C)=O)[C@@]12C (stereo partly specified),9.92%,–,–,–,12% [at 11.2 µM],11% [at 11.2 µM]
